The values that follow come from article PMC7862700, “An all-to-all approach to the identification of sequence-specific readers for epigenetic DNA modifications on cytosine”.

What all share (test): DAPPL (digital affinity profiling via proximity ligation, sequencing); 10 mM Tris-HCl pH 7.5, 50 mM NaCl, 1 mM DTT, 4% glycerol, room temperature, 30 min; GST-TFs on glutathione beads, 16-mer random dsDNA library, 0.1% formaldehyde crosslink after washing; high values mean tight binding
One assay addresses T1, FLI1 (Homo sapiens, UniProt Q01543 1-452).
T1 sequence: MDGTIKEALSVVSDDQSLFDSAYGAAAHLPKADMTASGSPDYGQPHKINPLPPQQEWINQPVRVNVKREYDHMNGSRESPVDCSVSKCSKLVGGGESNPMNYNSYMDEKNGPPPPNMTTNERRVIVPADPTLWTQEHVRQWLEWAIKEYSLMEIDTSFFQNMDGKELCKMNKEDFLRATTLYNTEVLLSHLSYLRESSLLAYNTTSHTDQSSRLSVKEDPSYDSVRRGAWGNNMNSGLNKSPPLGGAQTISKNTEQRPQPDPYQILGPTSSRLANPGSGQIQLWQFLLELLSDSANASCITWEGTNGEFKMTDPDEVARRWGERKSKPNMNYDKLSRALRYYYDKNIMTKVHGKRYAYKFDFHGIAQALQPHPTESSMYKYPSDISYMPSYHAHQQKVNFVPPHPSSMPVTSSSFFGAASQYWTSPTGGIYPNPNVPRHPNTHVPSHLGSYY
The settings on record: protein: recombinant; tags: N-terminal GST; dsDNA, one strand shown. The method in brief:
(§1)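 In yeast, human transcription factors were expressed with a GST fusion, then pulled down on glutathione beads and given DNA barcodes. Pooled with a tag-only sample, they were exposed to 200 nmole of a 16-mer random double-stranded DNA library (Tris/NaCl/DTT/glycerol buffer, room temperature, 30 min), washed, crosslinked with 0.1% formaldehyde, proximity-ligated using BsaI/T4 ligase for 1 h at 37 °C, PCR-amplified and read on an Illumina NextSeq500. Each hexamer's frequency of reads for a factor, divided by the matching frequency for the tag-only sample, gives the binding signal.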

In a further assay the target is T2, ELK1 (Homo sapiens, UniProt P19419 1-428).
T2 sequence: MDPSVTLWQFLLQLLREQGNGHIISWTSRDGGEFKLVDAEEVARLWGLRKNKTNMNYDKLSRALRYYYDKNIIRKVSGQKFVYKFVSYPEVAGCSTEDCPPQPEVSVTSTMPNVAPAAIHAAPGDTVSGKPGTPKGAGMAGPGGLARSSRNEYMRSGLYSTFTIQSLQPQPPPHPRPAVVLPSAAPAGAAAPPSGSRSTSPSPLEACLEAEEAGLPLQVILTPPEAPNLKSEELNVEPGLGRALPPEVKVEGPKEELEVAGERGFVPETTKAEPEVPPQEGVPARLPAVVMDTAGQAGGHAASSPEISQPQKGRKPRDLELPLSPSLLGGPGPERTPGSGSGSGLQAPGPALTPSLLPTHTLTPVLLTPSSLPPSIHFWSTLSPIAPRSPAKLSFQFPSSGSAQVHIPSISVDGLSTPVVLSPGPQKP
The settings on record: protein: recombinant; tags: N-terminal GST; dsDNA, one strand shown. The essentials: as §1

In the next assay the target is T3, GABPA (Homo sapiens, UniProt Q06546 1-454).
T3 sequence: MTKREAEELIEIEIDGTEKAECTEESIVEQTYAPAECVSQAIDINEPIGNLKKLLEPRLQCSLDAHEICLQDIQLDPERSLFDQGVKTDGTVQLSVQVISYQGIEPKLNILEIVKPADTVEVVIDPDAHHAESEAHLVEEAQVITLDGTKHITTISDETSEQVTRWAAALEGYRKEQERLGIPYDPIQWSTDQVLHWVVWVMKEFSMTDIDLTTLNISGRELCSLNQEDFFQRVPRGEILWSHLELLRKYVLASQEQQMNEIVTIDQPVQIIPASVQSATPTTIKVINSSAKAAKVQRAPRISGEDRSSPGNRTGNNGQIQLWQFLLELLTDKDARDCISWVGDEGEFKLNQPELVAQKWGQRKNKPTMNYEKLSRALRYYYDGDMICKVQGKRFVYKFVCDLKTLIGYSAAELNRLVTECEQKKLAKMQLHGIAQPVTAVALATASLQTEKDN
The settings on record: protein: recombinant; tags: N-terminal GST; dsDNA, one strand shown. The method in brief: as §1

The target in the next assay is T4, ERG (Homo sapiens, UniProt P11308 1-479).
T4 sequence: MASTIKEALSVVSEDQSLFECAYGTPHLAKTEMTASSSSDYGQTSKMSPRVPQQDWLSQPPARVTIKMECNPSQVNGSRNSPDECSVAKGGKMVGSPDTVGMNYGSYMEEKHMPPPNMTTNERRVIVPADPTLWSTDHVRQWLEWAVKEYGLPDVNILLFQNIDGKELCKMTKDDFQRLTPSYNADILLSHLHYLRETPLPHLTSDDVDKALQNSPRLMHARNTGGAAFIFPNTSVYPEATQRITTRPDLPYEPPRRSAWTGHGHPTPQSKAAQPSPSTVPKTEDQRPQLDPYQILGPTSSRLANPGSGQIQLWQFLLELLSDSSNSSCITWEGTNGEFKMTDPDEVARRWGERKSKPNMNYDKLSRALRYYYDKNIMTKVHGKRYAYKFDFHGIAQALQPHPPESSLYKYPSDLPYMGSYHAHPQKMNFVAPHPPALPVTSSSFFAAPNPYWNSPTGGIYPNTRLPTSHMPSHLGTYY
The settings on record: protein: recombinant; tags: N-terminal GST; dsDNA, one strand shown. The essentials: as §1

A further assay concerns the target ELF1 (Homo sapiens, UniProt P32519 1-619). The settings on record: protein: recombinant; tags: N-terminal GST; dsDNA, one strand shown. The method in brief:
as §1

The target of the next assay is T5, EHF (Homo sapiens, UniProt Q9NZC4 1-300).
T5 sequence: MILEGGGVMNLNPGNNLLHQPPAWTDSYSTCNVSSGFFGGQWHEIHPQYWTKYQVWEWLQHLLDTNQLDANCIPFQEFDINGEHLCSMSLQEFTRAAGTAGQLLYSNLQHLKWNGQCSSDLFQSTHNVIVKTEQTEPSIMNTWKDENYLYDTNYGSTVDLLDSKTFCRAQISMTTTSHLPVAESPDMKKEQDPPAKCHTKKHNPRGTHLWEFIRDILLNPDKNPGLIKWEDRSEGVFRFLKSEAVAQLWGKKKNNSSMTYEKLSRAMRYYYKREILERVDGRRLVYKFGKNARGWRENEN
The settings on record: protein: recombinant; tags: N-terminal GST; dsDNA, one strand shown. The essentials: as §1

In another assay the target is SPI1 (Homo sapiens, UniProt P17947 1-270). The settings on record: protein: recombinant; tags: N-terminal GST; dsDNA, one strand shown. The method in brief:
as §1

The target of another assay is SPIB (Homo sapiens, UniProt Q01892 1-262). The settings on record: protein: recombinant; tags: N-terminal GST; dsDNA, one strand shown. The essentials:
as §1

A further assay addresses T6, ELK3 (Homo sapiens, UniProt P41970 1-407).
T6 sequence: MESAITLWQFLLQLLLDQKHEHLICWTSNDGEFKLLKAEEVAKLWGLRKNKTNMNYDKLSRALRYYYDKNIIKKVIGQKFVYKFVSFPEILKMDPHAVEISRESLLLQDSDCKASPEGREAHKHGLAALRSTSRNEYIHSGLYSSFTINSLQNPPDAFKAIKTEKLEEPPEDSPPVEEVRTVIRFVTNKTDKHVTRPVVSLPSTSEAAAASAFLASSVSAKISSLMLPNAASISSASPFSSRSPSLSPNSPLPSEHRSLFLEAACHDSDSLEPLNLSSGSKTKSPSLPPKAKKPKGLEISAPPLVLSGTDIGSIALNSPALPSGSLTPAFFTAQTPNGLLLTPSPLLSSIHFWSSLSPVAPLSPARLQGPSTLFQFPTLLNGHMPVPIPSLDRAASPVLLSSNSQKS
The settings on record: protein: recombinant; tags: N-terminal GST; dsDNA, one strand shown. The method in brief:
as §1

The target in a further assay is T7, FEV (Homo sapiens, UniProt Q99581 1-238).
T7 sequence: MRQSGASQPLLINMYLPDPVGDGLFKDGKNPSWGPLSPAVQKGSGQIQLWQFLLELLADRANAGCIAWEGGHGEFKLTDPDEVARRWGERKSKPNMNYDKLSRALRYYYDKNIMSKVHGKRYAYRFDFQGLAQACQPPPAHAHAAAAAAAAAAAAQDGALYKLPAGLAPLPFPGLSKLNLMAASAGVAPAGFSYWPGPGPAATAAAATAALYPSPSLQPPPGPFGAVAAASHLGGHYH
The settings on record: protein: recombinant; tags: N-terminal GST; dsDNA, one strand shown. The method in brief:
as §1

The target of a further assay is ETV5 (Homo sapiens, UniProt P41161 1-510). The settings on record: protein: recombinant; tags: N-terminal GST; dsDNA, one strand shown. The method in brief: as §1
In a further assay the target is HSF1 (Homo sapiens, UniProt Q00613 1-529). The settings on record: protein: recombinant; tags: N-terminal GST; chain copies: 3; dsDNA, one strand shown. The method in brief: as §1
For another assay, the target named is T8, SPIC (Homo sapiens, UniProt Q8N5J4 1-248).
T8 sequence: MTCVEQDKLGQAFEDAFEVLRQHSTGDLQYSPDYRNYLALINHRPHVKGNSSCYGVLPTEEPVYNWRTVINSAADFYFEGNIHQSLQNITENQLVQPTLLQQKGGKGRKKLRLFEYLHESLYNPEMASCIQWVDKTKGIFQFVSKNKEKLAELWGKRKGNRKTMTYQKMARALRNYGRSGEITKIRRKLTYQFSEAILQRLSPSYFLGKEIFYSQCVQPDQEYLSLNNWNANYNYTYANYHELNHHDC
The settings on record: protein: recombinant; tags: N-terminal GST; dsDNA, one strand shown. The essentials:
as §1

The target in the next assay is ELF4 (Homo sapiens, UniProt Q99607 1-663). The settings on record: protein: recombinant; tags: N-terminal GST; dsDNA, one strand shown. The essentials: as §1
Another assay has as its target T9, ELK4 (Homo sapiens, UniProt P28324-2 1-405).
T9 sequence: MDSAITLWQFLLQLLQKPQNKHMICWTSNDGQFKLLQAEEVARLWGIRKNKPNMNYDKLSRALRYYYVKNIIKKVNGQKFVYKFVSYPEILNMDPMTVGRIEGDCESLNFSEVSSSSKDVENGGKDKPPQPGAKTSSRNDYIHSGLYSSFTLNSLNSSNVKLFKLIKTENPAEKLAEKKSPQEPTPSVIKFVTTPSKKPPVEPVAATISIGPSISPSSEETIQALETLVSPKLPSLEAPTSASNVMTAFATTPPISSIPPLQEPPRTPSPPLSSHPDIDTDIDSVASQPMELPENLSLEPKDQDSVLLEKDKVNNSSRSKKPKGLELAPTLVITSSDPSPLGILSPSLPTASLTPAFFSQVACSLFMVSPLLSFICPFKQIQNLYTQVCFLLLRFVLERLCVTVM
The settings on record: protein: recombinant; tags: N-terminal GST; dsDNA, one strand shown. The method in brief: as §1

A further assay addresses T10, ETV2 (Homo sapiens, UniProt O00321 1-342).
T10 sequence: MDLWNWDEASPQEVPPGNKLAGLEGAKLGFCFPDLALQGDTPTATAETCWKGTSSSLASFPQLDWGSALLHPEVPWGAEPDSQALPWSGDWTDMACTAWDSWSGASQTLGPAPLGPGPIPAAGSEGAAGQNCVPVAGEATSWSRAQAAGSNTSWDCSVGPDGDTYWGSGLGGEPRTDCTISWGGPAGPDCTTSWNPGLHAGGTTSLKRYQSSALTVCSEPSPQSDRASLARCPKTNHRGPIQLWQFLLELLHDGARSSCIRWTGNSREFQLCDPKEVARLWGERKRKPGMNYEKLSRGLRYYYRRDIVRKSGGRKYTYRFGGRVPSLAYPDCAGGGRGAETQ
The settings on record: protein: recombinant; tags: N-terminal GST; dsDNA, one strand shown. The essentials:
as §1

The target in the next assay is T11, ELF3 (Homo sapiens, UniProt P78545 1-371).
T11 sequence: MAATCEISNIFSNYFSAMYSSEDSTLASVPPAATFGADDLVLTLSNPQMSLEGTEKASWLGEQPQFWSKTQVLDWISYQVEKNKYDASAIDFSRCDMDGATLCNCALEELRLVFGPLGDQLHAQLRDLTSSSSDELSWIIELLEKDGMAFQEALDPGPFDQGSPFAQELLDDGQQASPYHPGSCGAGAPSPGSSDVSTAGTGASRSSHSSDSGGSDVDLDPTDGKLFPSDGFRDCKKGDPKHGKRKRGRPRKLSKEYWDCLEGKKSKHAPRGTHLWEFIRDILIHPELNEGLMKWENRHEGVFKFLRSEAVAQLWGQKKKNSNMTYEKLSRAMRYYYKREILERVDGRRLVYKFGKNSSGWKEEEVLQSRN
The settings on record: protein: recombinant; tags: N-terminal GST; dsDNA, one strand shown. The essentials:
as §1

The next assay deals with CRX (Homo sapiens, UniProt O43186 1-299). The settings on record: protein: recombinant; tags: N-terminal GST; dsDNA, one strand shown. The essentials: as §1
Another assay concerns the target ETV1 (Homo sapiens, UniProt P50549 1-477). The settings on record: protein: recombinant; tags: N-terminal GST; dsDNA, one strand shown. The essentials:
as §1

ETV5, sequence (P41161 whole entry): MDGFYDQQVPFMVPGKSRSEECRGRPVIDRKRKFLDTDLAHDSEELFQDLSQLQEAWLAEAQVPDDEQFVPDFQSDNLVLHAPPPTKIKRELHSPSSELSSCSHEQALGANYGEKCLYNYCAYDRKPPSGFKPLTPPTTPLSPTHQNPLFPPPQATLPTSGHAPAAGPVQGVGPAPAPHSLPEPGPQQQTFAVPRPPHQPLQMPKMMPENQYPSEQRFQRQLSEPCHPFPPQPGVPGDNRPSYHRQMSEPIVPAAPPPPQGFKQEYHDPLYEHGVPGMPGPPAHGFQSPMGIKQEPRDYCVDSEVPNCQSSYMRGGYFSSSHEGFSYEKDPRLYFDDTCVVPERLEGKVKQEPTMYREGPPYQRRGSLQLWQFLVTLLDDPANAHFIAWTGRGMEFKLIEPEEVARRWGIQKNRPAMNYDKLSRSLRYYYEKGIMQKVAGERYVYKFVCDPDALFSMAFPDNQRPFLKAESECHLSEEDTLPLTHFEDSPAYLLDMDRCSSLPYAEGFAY
ELF4, sequence (Q99607 whole entry): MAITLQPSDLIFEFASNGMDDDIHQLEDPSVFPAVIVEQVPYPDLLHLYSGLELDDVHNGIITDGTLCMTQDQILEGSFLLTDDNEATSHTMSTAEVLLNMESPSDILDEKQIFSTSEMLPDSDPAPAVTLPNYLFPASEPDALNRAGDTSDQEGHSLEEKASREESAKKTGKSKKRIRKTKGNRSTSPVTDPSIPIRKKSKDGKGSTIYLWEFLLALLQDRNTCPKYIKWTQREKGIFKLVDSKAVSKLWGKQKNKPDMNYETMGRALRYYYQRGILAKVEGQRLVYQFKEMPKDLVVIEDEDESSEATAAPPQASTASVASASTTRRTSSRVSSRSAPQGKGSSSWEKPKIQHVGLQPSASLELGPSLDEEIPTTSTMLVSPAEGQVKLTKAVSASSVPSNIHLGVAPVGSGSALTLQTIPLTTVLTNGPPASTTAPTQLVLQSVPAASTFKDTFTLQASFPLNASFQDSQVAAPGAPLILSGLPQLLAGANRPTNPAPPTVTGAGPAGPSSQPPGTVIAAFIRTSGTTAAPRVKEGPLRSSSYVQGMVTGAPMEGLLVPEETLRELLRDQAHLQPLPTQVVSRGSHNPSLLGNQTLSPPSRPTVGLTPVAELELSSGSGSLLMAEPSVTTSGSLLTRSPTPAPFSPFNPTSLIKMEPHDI
SPIB, sequence (Q01892 whole entry): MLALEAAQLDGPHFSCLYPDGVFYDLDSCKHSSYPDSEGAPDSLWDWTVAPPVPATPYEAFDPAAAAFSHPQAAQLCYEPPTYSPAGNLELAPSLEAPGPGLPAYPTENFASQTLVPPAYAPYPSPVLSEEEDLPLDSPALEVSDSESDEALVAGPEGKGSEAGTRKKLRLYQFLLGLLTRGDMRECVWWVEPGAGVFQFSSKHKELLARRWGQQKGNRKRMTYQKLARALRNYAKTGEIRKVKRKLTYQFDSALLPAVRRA
CRX, sequence (O43186 whole entry): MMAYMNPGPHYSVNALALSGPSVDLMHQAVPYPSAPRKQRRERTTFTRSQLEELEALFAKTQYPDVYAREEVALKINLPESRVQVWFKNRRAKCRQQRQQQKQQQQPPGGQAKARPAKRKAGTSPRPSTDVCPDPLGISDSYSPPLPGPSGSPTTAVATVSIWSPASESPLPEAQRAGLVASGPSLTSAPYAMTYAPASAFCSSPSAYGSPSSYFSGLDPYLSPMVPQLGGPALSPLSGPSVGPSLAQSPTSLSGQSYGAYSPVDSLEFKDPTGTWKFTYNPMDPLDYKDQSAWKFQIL
ETV1, sequence (P50549 whole entry): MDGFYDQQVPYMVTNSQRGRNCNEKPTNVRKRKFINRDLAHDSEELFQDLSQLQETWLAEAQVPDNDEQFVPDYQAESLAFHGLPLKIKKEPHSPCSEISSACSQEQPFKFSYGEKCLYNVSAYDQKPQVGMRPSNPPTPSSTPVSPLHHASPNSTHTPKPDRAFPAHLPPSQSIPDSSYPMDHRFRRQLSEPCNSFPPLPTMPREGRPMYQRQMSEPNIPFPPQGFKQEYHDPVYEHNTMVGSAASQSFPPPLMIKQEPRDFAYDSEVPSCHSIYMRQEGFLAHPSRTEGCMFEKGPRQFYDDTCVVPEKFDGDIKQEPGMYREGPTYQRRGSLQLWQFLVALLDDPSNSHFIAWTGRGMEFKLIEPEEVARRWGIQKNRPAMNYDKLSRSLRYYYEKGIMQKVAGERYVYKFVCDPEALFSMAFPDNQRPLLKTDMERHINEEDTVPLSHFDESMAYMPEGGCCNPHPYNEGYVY
ELF1, sequence (P32519 whole entry): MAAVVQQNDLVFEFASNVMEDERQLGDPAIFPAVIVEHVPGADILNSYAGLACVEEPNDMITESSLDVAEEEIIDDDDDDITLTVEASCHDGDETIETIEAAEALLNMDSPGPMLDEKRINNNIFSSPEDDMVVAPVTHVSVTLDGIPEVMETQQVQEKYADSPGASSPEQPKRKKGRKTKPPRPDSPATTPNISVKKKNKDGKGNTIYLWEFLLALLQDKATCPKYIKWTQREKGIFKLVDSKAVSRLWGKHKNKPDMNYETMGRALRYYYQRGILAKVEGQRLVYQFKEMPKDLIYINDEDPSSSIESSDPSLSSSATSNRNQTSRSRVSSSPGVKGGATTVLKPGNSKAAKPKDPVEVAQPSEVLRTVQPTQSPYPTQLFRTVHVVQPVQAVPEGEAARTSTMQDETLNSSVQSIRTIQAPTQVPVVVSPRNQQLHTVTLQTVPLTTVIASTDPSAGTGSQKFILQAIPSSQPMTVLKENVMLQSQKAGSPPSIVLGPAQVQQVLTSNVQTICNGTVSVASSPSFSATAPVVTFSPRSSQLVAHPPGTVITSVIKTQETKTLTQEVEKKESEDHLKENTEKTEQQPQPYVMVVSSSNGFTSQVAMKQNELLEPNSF
HSF1, sequence (Q00613 whole entry): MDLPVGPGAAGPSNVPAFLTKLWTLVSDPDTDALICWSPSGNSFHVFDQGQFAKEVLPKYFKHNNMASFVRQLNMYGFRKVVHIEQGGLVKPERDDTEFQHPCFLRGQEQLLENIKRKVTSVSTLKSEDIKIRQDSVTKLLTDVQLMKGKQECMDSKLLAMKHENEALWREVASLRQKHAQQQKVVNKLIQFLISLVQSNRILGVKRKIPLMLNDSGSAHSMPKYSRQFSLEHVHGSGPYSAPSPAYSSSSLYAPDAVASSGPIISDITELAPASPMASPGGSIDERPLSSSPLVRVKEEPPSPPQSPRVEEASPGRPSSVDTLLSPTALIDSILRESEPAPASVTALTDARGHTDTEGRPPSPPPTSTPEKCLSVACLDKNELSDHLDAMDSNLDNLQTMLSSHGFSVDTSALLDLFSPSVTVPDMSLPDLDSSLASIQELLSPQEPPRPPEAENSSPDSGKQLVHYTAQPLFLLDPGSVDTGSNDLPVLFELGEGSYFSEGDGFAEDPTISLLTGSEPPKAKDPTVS

Turning to TTATAG, the binding signal in the assay with FLI1 was 1.13 fold enrichment (6-mer frequency, TF over GST control); with ELK1 it was 1.09 fold enrichment (6-mer frequency, TF over GST control); with GABPA, 1.22 fold enrichment (6-mer frequency, TF over GST control); in the assay with ERG, 1.04 fold enrichment (6-mer frequency, TF over GST control); with ELF1, 1.2 fold enrichment (6-mer frequency, TF over GST control); with EHF it was 1.25 fold enrichment (6-mer frequency, TF over GST control). In addition, the binding signal with SPI1 is 1.2 fold enrichment (6-mer frequency, TF over GST control); with SPIB, 1.2 fold enrichment (6-mer frequency, TF over GST control); with ELK3, 1.03 fold enrichment (6-mer frequency, TF over GST control); in the assay with FEV it was 1.17 fold enrichment (6-mer frequency, TF over GST control); in the assay with ETV5 it was 1.29 fold enrichment (6-mer frequency, TF over GST control); with HSF1 it was 1.8 fold enrichment (6-mer frequency, TF over GST control). For the same sequence, the binding signal in the assay with SPIC is 1.38 fold enrichment (6-mer frequency, TF over GST control); with ELF4, 1.13 fold enrichment (6-mer frequency, TF over GST control); with ELK4, 1.24 fold enrichment (6-mer frequency, TF over GST control); in the assay with ETV2 it was 1.07 fold enrichment (6-mer frequency, TF over GST control); with ELF3 it was 1.27 fold enrichment (6-mer frequency, TF over GST control); in the assay with CRX, 2.46 fold enrichment (6-mer frequency, TF over GST control). For the same sequence, the binding signal with ETV1 is 1.18 fold enrichment (6-mer frequency, TF over GST control).
